# Data as given in PubChem BioAssay (EPA / NIEHS).
# Inconclusive results are not listed. Active and inactive are the calls of the source. Rule for the calls: active = hit-call score of the fitted dose curve at least 0.9, where 1 is the maximum; inconclusive = response in the unintended direction; inactive = score below 0.9.
# Tested on: not listed separately
# Test: ATG_GAL4_TRANS: Attagene TRANS-FACTORIAL HepG2 Assay for GAL4 (Internal Marker) (AID 2282976)
# Details: HepG2 Attagene TRANS GAL4 internal marker reporter
# How it was run: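 In transfected human HepG2 liver cells dosed 24 h, GAL4 reporter mRNA serves as a baseline marker. Detection by RT-PCR with fluorescent capillary electrophoresis, activity fitted upward relative to DMSO.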
row,SMILES,outcome
1,COP(=S)(OC)SCn1nnc2ccccc2c1=O,inactive
2,CC(C)NC(=O)N1CC(=O)N(c2cc(Cl)cc(Cl)c2)C1=O,inactive
3,CC1(C)C(C=C(Cl)Cl)C1C(=O)OC(C#N)c1cccc(Oc2ccccc2)c1 (stereo unspecified),inactive
4,CSC(=O)c1c(C(F)F)nc(C(F)(F)F)c(C(=O)SC)c1CC(C)C,inactive
5,C=C(C)CN(CC)c1c([N+](=O)[O-])cc(C(F)(F)F)cc1[N+](=O)[O-],inactive
6,COP(=S)(OC)Oc1ccc([N+](=O)[O-])c(C)c1,inactive
7,CC1(C)CCC(=Cc2ccc(Cl)cc2)C1(O)Cn1cncn1 (stereo unspecified),inactive
8,Cc1c(COC(=O)[C@@H]2[C@H](/C=C(\Cl)C(F)(F)F)C2(C)C)cccc1-c1ccccc1,inactive
9,N#Cc1c[nH]cc1-c1cccc2c1OC(F)(F)O2,inactive

# Molecular target: Estrogen-related receptor gamma (Homo sapiens) (UniProt P62508)
# Sequence (P62508 whole entry, looked up): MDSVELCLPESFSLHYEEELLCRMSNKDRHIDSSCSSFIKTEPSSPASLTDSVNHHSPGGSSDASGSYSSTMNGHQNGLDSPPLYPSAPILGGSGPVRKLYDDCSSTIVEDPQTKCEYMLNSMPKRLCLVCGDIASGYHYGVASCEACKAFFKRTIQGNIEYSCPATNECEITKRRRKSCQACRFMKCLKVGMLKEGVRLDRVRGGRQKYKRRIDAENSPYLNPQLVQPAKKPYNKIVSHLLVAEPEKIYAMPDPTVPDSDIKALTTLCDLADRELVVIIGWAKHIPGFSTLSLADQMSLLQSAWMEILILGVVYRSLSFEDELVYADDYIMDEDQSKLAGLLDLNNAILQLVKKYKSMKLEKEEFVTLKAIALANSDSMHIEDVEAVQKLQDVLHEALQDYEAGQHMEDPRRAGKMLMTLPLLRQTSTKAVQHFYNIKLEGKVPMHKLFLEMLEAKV
# Test: ATG_ERRg_TRANS: Attagene TRANS-FACTORIAL HepG2 Assay for human Estrogen-Related Receptor gamma (ERRg) (AID 2282977);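 note: hits increase reporter signal over DMSO so potencies reflect activators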
# Details: HepG2 Attagene TRANS reporter, ERRg transactivation
# How it was run: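 Exogenous NR-Gal4 chimera activity was assessed in HepG2 cells bearing transfected GAL4-UAS reporters. After 24 h dosing, total RNA underwent RT-PCR, fluorescent primer extension and HpaI digestion before capillary electrophoresis, with gain of signal scored against DMSO.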
row,SMILES,outcome
1,COC(=O)c1c(C(F)F)nc(C(F)(F)F)c(C2=NCCS2)c1CC(C)C,inactive
2,COC(=O)N(C(=O)N1CO[C@@]2(C(=O)OC)Cc3cc(Cl)ccc3C2=N1)c1ccc(OC(F)(F)F)cc1,inactive
3,CS(=O)(=O)c1cc(C(F)(F)F)ccc1C(=O)c1cnoc1C1CC1,inactive
4,COC(=O)NS(=O)(=O)c1ccc(N)cc1,inactive
5,C=CCOC(=O)C(C)(C)OC(=O)c1cc(-n2c(=O)cc(C(F)(F)F)n(C)c2=O)ccc1Cl,inactive
6,COP(=S)(OC)SCn1nnc2ccccc2c1=O,inactive
7,CC(C)NC(=O)N1CC(=O)N(c2cc(Cl)cc(Cl)c2)C1=O,inactive
8,CC(C)N1C(=O)c2ccccc2NS1(=O)=O,inactive
9,COP(=O)(OC)O/C(C)=C/C(=O)N(C)C,inactive
10,CCCCC(C#N)(Cn1cncn1)c1ccc(Cl)cc1 (stereo unspecified),inactive
11,N#CN=C1SCCN1Cc1ccc(Cl)nc1,inactive
12,CCC(C)n1c(=O)[nH]c(C)c(Br)c1=O (stereo unspecified),inactive
13,COc1cc(OC)nc(NC(=O)NS(=O)(=O)c2ncccc2OCC(F)(F)F)n1,inactive
14,O=C(Nc1ccccc1-c1ccc(Cl)cc1)c1cccnc1Cl,inactive
15,CN=C=S,inactive
16,COc1ccc(-c2ccccc2)cc1NNC(=O)OC(C)C,inactive

row,SMILES,outcome
1,CCOc1nc(C(Cl)(Cl)Cl)ns1,inactive
2,CC1(C)C(C(=O)OC(C#N)c2cccc(Oc3ccccc3)c2)C1(C)C (stereo unspecified),inactive
3,CCOc1cc(C(C)(C)C)ccc1C1COC(c2c(F)cccc2F)=N1 (stereo unspecified),inactive
4,COP(=S)(OC)Oc1ccc([N+](=O)[O-])c(C)c1,inactive
5,Cc1cc(C)nc(Nc2ccccc2)n1,inactive
6,CC(C)Oc1cccc(NC(=O)c2ccccc2C(F)(F)F)c1,inactive
7,COCC(=O)N(c1c(C)cccc1C)C(C)C(=O)OC (stereo unspecified),inactive
8,CC(C)N1C(=O)N(c2ccccc2)CSC1=NC(C)(C)C,inactive
9,O=C1C2CC=CCC2C(=O)N1SC(Cl)(Cl)Cl (stereo unspecified),inactive
10,N#Cc1c[nH]cc1-c1cccc2c1OC(F)(F)O2,inactive
11,CCOC(=O)C(C)OC(=O)c1cc(Oc2ccc(C(F)(F)F)cc2Cl)ccc1[N+](=O)[O-] (stereo unspecified),inactive
12,N#Cc1c(Cl)cccc1Cl,inactive
13,CCCCOCN(C(=O)CCl)c1c(CC)cccc1CC,inactive
14,CCNC(=O)NC(=O)C(C#N)=NOC,inactive
15,Nc1c(Cl)c(F)nc(OCC(=O)O)c1Cl,inactive

# Molecular target: Glucocorticoid receptor (Homo sapiens) (UniProt P04150)
# Sequence (P04150 whole entry, looked up): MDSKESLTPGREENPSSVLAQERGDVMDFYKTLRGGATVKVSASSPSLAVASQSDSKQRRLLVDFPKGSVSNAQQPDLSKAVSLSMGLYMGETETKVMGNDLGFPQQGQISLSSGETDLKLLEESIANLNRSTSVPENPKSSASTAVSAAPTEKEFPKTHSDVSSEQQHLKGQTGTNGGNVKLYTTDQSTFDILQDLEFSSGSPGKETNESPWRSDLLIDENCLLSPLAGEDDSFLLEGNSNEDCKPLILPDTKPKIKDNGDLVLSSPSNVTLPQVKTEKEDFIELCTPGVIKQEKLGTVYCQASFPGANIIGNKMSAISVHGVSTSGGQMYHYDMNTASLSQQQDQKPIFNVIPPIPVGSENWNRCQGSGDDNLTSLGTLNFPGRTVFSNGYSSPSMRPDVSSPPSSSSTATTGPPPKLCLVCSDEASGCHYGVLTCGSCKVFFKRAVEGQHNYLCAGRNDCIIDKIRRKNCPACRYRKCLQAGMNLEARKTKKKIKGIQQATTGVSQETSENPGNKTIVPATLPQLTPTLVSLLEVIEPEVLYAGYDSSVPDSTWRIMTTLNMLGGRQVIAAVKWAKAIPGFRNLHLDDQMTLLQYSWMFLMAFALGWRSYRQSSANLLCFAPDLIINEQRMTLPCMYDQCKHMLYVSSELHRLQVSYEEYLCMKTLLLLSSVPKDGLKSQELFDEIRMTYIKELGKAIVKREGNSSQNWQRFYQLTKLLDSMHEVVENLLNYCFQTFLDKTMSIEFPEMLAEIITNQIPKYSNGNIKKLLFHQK
# Test: ATG_GR_TRANS: Attagene TRANS-FACTORIAL HepG2 Assay for human Glucocorticoid Receptor (GR) (AID 2282978);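 note: activators score as hits since higher reporter transcript over DMSO is fitted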
# Details: HepG2 Attagene TRANS GR reporter, mRNA transcription
# How it was run: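 Transient MRTU transfection of HepG2 (GAL4-UAS reporters, exogenous NR-GAL4 chimeras), 24 h dosing. Readout: reporter transcript via RT-PCR + capillary electrophoresis fluorescence. Positive direction vs DMSO baseline.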
row,SMILES,outcome
1,COC(=O)N(C(=O)N1CO[C@@]2(C(=O)OC)Cc3cc(Cl)ccc3C2=N1)c1ccc(OC(F)(F)F)cc1,inactive
2,CS(=O)(=O)c1cc(C(F)(F)F)ccc1C(=O)c1cnoc1C1CC1,inactive
3,CC(C)N1C(=O)c2ccccc2NS1(=O)=O,inactive
4,CCCCC(C#N)(Cn1cncn1)c1ccc(Cl)cc1 (stereo unspecified),inactive
5,N#CN=C1SCCN1Cc1ccc(Cl)nc1,inactive
6,COc1cc(OC)nc(NC(=O)NS(=O)(=O)c2ncccc2OCC(F)(F)F)n1,inactive
7,O=C(Nc1ccccc1-c1ccc(Cl)cc1)c1cccnc1Cl,inactive
8,CC1(C)C(C=C(Cl)Cl)C1C(=O)OC(C#N)c1cccc(Oc2ccccc2)c1 (stereo unspecified),inactive
9,CSC(=O)c1c(C(F)F)nc(C(F)(F)F)c(C(=O)SC)c1CC(C)C,inactive
10,COc1ccc(-c2ccccc2)cc1NNC(=O)OC(C)C,inactive
11,C=C(C)CN(CC)c1c([N+](=O)[O-])cc(C(F)(F)F)cc1[N+](=O)[O-],inactive
12,COP(=S)(OC)Oc1ccc([N+](=O)[O-])c(C)c1,inactive
13,CC1(C)CCC(=Cc2ccc(Cl)cc2)C1(O)Cn1cncn1 (stereo unspecified),inactive
14,Cc1cc(C)nc(Nc2ccccc2)n1,inactive
15,CC(C)Oc1cccc(NC(=O)c2ccccc2C(F)(F)F)c1,inactive
16,CC(C)N1C(=O)N(c2ccccc2)CSC1=NC(C)(C)C,inactive
17,N#Cc1c[nH]cc1-c1cccc2c1OC(F)(F)O2,inactive
18,CCOC(=O)C(C)OC(=O)c1cc(Oc2ccc(C(F)(F)F)cc2Cl)ccc1[N+](=O)[O-] (stereo unspecified),inactive
19,N#Cc1c(Cl)cccc1Cl,inactive
20,CCCCOCN(C(=O)CCl)c1c(CC)cccc1CC,inactive
21,Nc1c(Cl)c(F)nc(OCC(=O)O)c1Cl,inactive
